Bioassay records (PubChem BioAssay)
KB-3-1 cytotox: kills parental KB-3-1 adenocarcinoma cells; Potency, µM (titrated, usually from 46.1 µM), actives largely listed as cytotoxic; 400,000 tested, 1.4% active; AID 1347075; KB-3-1 viability, CellTiter-Glo ATP luminescence, 72 h; also: nearly all actives have a fitted effect of over 60% in size
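Parental KB-3-1 viability, qHTS format: 72 h compound exposure, 37 °C; CellTiter-Glo; media-only wells and DMSO plates as controls; concentration-effect fits on corrected data.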
DT40 TDP1 CPT: growth inhibition of DT40 Tdp1-/-;hTDP1 cells with camptothecin (screen for TDP1 inhibitors) | chicken DT40 Tdp1-/-;hTDP1 cells + 20 nM CPT, ATP luminescence, 48 h | Potency, µM (doses to about 46.2 µM), for the others: at the top dose activity change, negative = growth inhibition, hits mostly inhibitors | 420,000 tested, 12% active; also: nearly all actives have a fitted effect of over 55% in size
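Chicken DT40 Tdp1-/- cells complemented with human TDP1, 400 cells/well, exposed to compounds plus 20 nM camptothecin for at least 48 h at 37 C; viability read as ATP content by CellTiter-Glo luminescence.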
KB-V1 cytotox: KB-V1 MDR subline cytotoxicity. KB-V1 MDR cells viability, CellTiter-Glo, 72 h. Potency, µM (titrated, usually from 46.1 µM), usual class: cytotoxic. 400,000 tested, 3.4% active; also: nearly all actives have a fitted effect of over 60% in size
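Cytotoxicity toward P-gp-expressing KB-V1 cells was determined as loss of CellTiter-Glo luminescence after 72 h at 37 degrees C. Compounds were tested in quantitative HTS format across a concentration range, with curves fitted to normalized data.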
HT1080-NT tox: kills 2HG-producing HT-1080-NT fibrosarcoma cells | HT-1080-NT fibrosarcoma viability, CellTiter-Glo ATP luminescence, 48 h | Potency, µM (highest dose often 46.1 µM), for inactives: at the top dose activity, negative = less viability, usual class: cytotoxic | 360,000 tested, 1.6% active | AID 686970;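 also: NT is the 2HG producing partner of a matched IDH1 knockdown line; 0% = DMSO-treated cells and -100% = media-only wells without cells; nearly all actives have a fitted effect of over 55% in size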
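Read-out is CellTiter-Glo luminescence after 10 minutes at room temperature, following 48 hours' compound treatment of HT-1080-NT cells (750 cells/well, RPMI, 5% FBS, 37 degrees C).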
TDP1 cell noCPT: qHTS for Inhibitors of human tyrosyl-DNA phosphodiesterase 1 (TDP1): qHTS in cells in absence of CPT. 420,000 tested, 15% active. DT40 Tdp1-/- hTDP1 cells, no CPT, ATP luminescence, 48 h. AID 686978, 2013. Potency, µM (series often up to 46.2 µM), for inactives: at the highest dose activity change, negative = growth inhibition, actives largely listed as inhibitors; also: nearly all actives have a fitted effect of over 55% in size
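Stably hTDP1-transfected Tdp1-null chicken DT40 cells were treated with library compounds minus camptothecin and grown for at least 48 hr at 37 °C, after which cellular ATP was quantified by luminescence.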
HT1080 IDH1KD tx: kills HT-1080 cells with IDH1 knockdown. HT-1080 IDH1 knockdown viability, ATP luminescence, 48 h. Potency, µM (doses to about 46.1 µM), for the others: at the highest dose activity, negative = toxicity, usual class: cytotoxic. 360,000 tested, 2% active. AID 686971;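 also: 0% = DMSO wells and -100% = cell-free medium wells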
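Using the IDH1-knockdown HT-1080 line run in the same batch and compound series as the NT line, viability after 48 h at 37 °C was determined by CellTiter-Glo luminescence and expressed as % activity.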
An asterisk follows results filed as active; i = inactive; ? = inconclusive; nt = no result shown; [ ] = dose if it differs, or a comment. Compounds with a hit are over-represented: about 19% of the library has one in this group of screens. Calls follow the shape of the dose curve; as a rule, active = well fitted curve in the direction sought with a large enough effect; inconclusive = small, poorly fitted or top-dose-only effect, or another doubt; inactive = no such curve, though single readings can be large; an effect the other way counts as inactive or inconclusive. Unless noted, % is scaled to controls: 0 for no effect and ±100 for the full control effect; potency is read from the fitted curve at half-maximal effect.

SMILES	KB-3-1 cytotox	DT40 TDP1 CPT	KB-V1 cytotox	HT1080-NT tox	TDP1 cell noCPT	HT1080 IDH1KD tx
O=C(NC1CC(=O)N(c2ccc3c(c2)OCCO3)C1)c1c(F)cccc1Cl (configuration not stated)	nt	6.0%	nt	nt	0.5%	nt
COc1ccc(N2CCN(C(CNC(=O)C(=O)NCC3CCCO3)c3ccco3)CC2)cc1 (configuration not stated)	i	-23.1%	4.11µM*	0.0%	-14.6%	-0.2%
COc1ccccc1-c1nn(Cc2ccccc2)cc1C(=O)NCC(c1ccco1)N1CCCC1 (configuration not stated)	i	?	i	27.8%	0.0%	2.5%
O=C(Cn1cc(COc2ccc(Cl)c(Cl)c2)nn1)NS(=O)(=O)c1ccccc1OC(F)(F)F	i	4.8%	i	-0.5%	-11.3%	16.2%
O=C(Nc1cccc(Cl)c1)c1csc([C@H]2C[C@H](O)[C@@H](CO)O2)n1	i	18.4µM*	i	13.7%	?	-4.1%
O=C(CSc1nnnn1C1CCCCC1)Nc1cccc(NC(=O)c2ccco2)c1	i	5.8µM*	?	-19.4%	4.11µM*	?
COCCNc1nc(NC(C)C)nc2ccsc12	i	-29.6%	i	29.7%	-21.8%	21.4%
CCOC(=O)c1[nH]c(CO)c(C(=O)OCC)c1C	i	13.6%	?	18.4%	2.8%	19.9%
Cc1nnc(C)n1N	i	-4.4%	i	20.5%	-22.3%	18.5%
Cc1cccc(C(=O)Nc2cccc(C(=O)NC3CCCC3)c2)c1	i	?	i	4.0%	?	-1.8%
CCN(Cc1cnn(C)c1)C(=O)c1ccc2nc(Cc3cccc(Cl)c3)oc2c1	i	23.1µM*	i	-11.0%	23.1µM*	-7.5%
Cc1c(C2CCN(CCc3ccccc3)CC2)noc1-c1ccc(Cl)cc1	nt	11.6µM*	nt	nt	9.2µM*	nt
COc1cccc(CNC(=O)CC2Sc3ccccc3NC2=O)c1 (configuration not stated)	i	7.3%	i	8.1%	-1.4%	-0.8%
CCOc1ccc(NC2=C(OC)C(=O)c3ccccc3C2=O)cc1	i	20.6µM*	?	-11.6%	?	-16.4%
CCC(C)NC(=O)CSc1ccc(NC(C)=O)cc1 (configuration not stated)	i	-9.7%	i	6.0%	-0.4%	4.2%
CC(=O)/C=C/c1ccc(C)o1	i	16.4µM*	i	3.2%	?	-2.4%
CCn1c(=NC(=O)CSC(C)=O)sc2cc(OC)ccc21	i	?	i	-6.2%	?	0.4%
Cc1ccc(S(=O)(=O)N2CCC(c3nc(-c4cccs4)nc4ccccc34)CC2)cc1	i	?	i	nt	?	nt
CC(=O)Nc1ccc(C)cc1-c1nc2ccccc2n(Cc2cccc(Br)c2)c1=O	i	-17.8%	i	nt	-11.4%	nt
Fc1cccc(-c2nnn3c2nc(NC2CCCCC2)c2ccccc23)c1	i	?	i	nt	25.9µM*	nt
CCOc1ccc(NC(=O)Nc2cc(C(C)C)c(O)cc2C)cc1	i	?	i	-11.9%	?	-0.3%
Cc1ccc(NC(=O)CN(C)C(=O)COC(=O)c2ccc(NC(=O)CC#N)cc2)cc1	nt	11.6%	nt	4.0%	7.1%	5.4%
Cc1sc2ncn(CC(=O)NCC(=O)N(C)C3CCCCC3)c(=O)c2c1C	i	6.7%	23.1µM*	-1.8%	0.0%	-4.0%
O=C(CC1C[C@H](C(=O)N2CCCCC2)[C@@]2(CCc3ccccc3)c3[nH]c4ccccc4c3CCN2C1=O)NCc1ccco1 (some centres not stated)	i	13µM*	i	-1.0%	20.6µM*	-0.6%
COc1cccc(C(NC(C)=O)c2nc(-c3ccc4ccccc4c3)cs2)c1 (configuration not stated)	?	18.4µM*	i	?	?	?
SMILES	KB-3-1 cytotox	DT40 TDP1 CPT	KB-V1 cytotox	HT1080-NT tox	TDP1 cell noCPT	HT1080 IDH1KD tx
O=C(Nc1ccc(Cl)cc1Cl)c1ccc2c(c1)OCCO2	?	-21.3%	i	-5.2%	-5.4%	-1.5%
OC1(c2ccc(Cl)c(Cl)c2)C[n+]2ccccc2N1Cc1ccccc1 (configuration not stated)	?	13µM*	i	18.4µM*	18.4µM*	20.6µM*
O=c1[nH][nH]cc1C=Nc1ccccc1O	i	?	i	-19.4%	?	-26.5%
COCCN(Cc1cc2cc3c(cc2nc1Cl)OCO3)C(=O)Nc1ccccc1OC	i	16.4µM*	i	-14.9%	23.1µM*	2.6%
CCc1nn2c(=O)cc(COC(=O)c3ccccc3NC(=O)C3CCCCC3)nc2s1	nt	6.4%	nt	nt	-26.4%	nt
COc1ccccc1-n1cnc2c(c1=O)c1nc3ccccc3nc1n2-c1ccc(C)cc1	i	?	?	10.8%	?	16.5%
Cc1ccc2[nH]c(CSc3nnc(NC(=O)COc4ccccc4C)s3)cc(=O)c2c1	i	?	i	nt	?	nt
O=C(N/N=C/c1ccc(-c2ccc([N+](=O)[O-])cc2)o1)c1cccnc1	i	1.2%	i	?	-21.7%	?
CC(C)Oc1cc(F)ccc1-c1cc(C(=O)NCc2ccccc2)[nH]n1	i	-1.1%	i	2.8%	-31.9%	-0.6%
CC1(C(=O)Nc2ccc3c(c2)OCCO3)CCC(=O)N1C1CC1 (configuration not stated)	i	2.1%	i	?	33.4%	6.5%
Cc1ccc(C(=O)N2CCN(c3ncnc4c(C)csc34)CC2)cc1	i	?	?	16.8%	16.4µM*	2.3%
Cc1ccc(C)c(S(=O)(=O)N2CCN(C(=O)CN3C(=O)C4CC=CCC4C3=O)CC2)c1 (configuration not stated)	i	-20.9%	i	15.6%	-23.5%	8.3%
O=C1C=C(c2ccccc2)C[C@H](c2cccs2)[C@H]1n1nnc([N+](=O)[O-])n1	i	6.51µM*	16.4µM*	14.6µM*	5.8µM*	9.2µM*
Cc1ccc(CC(=O)NCc2nc(-c3cccc(C)c3)no2)cc1	nt	-17.4%	nt	nt	?	nt
COc1ccccc1-c1nc2c(c(SCc3cc(C)ccc3C)n1)Cc1c(CO)cnc(C)c1O2	i	9.2µM*	i	nt	10.3µM*	nt
COc1ccc(/C=C/C(=O)c2c(C)nc3ccccn23)cc1	i	-12.1%	?	16.1%	-8.9%	16.1%
